In the library only some 3.2% were active in any assay of this set; here they are far more common.
GLP-1R agonist: qHTS of GLP-1 Receptor Agonists. Glucagon-like peptide 1 receptor (Homo sapiens), P43220. HEK293 GLP-1R CRE-luciferase, luminescence, 4-6 h; cells express a hypersensitive GLP-1R form. Potency, µM (doses to about 45.6 µM), hits mostly activators. 380,000 compounds, 0.007% hits. AID 624172, 2012
ClpP mod: qHTS Assay for Activators of ClpP; Potency, µM (titrated, usually from 57.5 µM); 340,000 compounds, 1.9% hits; purified B. subtilis ClpP, FRET peptide cleavage, 20 min; ATP-dependent Clp protease proteolytic subunit (Bacillus subtilis (strain 168)), P80244; AID 651965, 2013; active = well fitted falling curve with a large enough effect; inconclusive = small, poorly fitted or top-dose-only effect; inactive = no such curve, though single readings can be large or run the other way; also: the source files actives as falling curves though it sought activators and does not explain the sign; nearly all actives have a fitted effect of over 65% in size
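ClpP 10 microg/mL final, pH 8 Tris/KCl buffer with BSA, glycerol, Tween-20; compound pinned in; FRET-FV substrate; RT 20 min; Ex320/Em430; ΔFRET vs ADEP 5.8 microM, DMSO, no enzyme.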
HEK293 tox: qHTS of GLP-1 Receptor Inverse Agonists: Cytotox Screen. HEK293 cAMP-luciferase reporter cells, luminescence, 24 h. Potency, µM (titrated, usually from 38.3 µM), hits mostly inhibitors. 410,000 compounds, 0.13% hits;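 also: loss of luciferase light is scored as toxicity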
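Luminescence readout: signal drop marks cytotoxicity. Plated cells grew 12 h at 37 °C, 5% CO2, received 23 nL compound for 24 h, then got luciferase reagent, read after 12 min at RT.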
GLP1R inv ag: qHTS of GLP-1 Receptor Inverse Agonists (Inhibition Mode). Potency, µM (top dose mostly 38.3 µM), usual class: inhibitors. Glucagon-like peptide 1 receptor (Homo sapiens), P43220. 410,000 compounds, 1.6% hits. HEK293 GLP-1R CRE-luciferase, luminescence, 24 h; GLP-1R form is constitutively active; also: nearly all actives have a fitted effect of over 55% in size
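Cells are plated, allowed 12 hours at 37 deg C, then treated with compounds for 24 hr before luciferase detection reagent is added and luminescence is read after 12 min at room temperature. The HEK293 line carries constitutively active GLP-1R with a cAMP-responsive reporter.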
Of the large screens only hits and unclear results are named; the others gave an inactive call. Unless noted, calls follow the shape of the dose curve; as a rule, active = well fitted curve in the direction sought with a large enough effect; inconclusive = small, poorly fitted or top-dose-only effect, or another doubt; inactive = no such curve, though single readings can be large; an effect the other way counts as inactive or inconclusive.

CC(=O)OCC(=O)[C@@]1(O)[C@H](OC(C)=O)C[C@H]2[C@@H]3CCC4=CC(=O)C=C[C@]4(C)[C@@]3(F)[C@@H](O)C[C@@]21C	none (no result: ClpP mod, HEK293 tox, GLP1R inv ag)
COc1cc2ccccc2cc1C(=O)N(CCN(C)C)c1nc2ccc(C)cc2s1	GLP1R inv ag 3.98µM
COc1cc2ccccc2cc1C(=O)N1CCN(c2nc3c(F)cccc3s2)CC1	none (no result: GLP-1R agonist)
O=C(Cc1ccc(S(=O)(=O)N2CCCCC2)cc1)NCc1ccc(Cl)cc1	GLP1R inv ag 7.1µM
O=[N+]([O-])c1ccc2c(c1)C(N1CCOCC1)/C(=C/COc1ccc3ccccc3c1Br)O2 (stereo not drawn)	GLP1R inv ag 2.8µM
O=C(NCc1ccc(F)cc1)C1CCN(S(=O)(=O)c2ccc3c(c2)OCCCO3)CC1	none
CCNC(=O)c1ccc(CSc2nc3cccnc3n2Cc2ccc(OC)cc2)cc1	none (no result: GLP-1R agonist)
Cc1ccc(S(=O)(=O)Nc2ccccc2CNc2ncc(Br)cc2Br)cc1	GLP1R inv ag 10µM
CCC(C)Nc1c2c(nc3c(-c4ccccc4)c(C)nn13)CCC2 (stereo not drawn)	ClpP mod 28µM
Cc1cc(C)cc(OCC(=O)Nc2ccc(-c3nc4ncccc4o3)cc2C)c1	ClpP mod inconclusive (no result: GLP-1R agonist)
CCC(CC)C(=O)N1CCc2cc(OC)c(OC)cc2C1COc1ccc(C(=O)OC)cc1 (stereo not drawn)	GLP-1R agonist inconclusive
O=C(O)CNC(=O)c1ccccc1I	none (no result: ClpP mod, HEK293 tox, GLP1R inv ag)
O=c1[nH]cnc2nc(-c3ccccc3)c(-c3ccccc3)nc12	ClpP mod 28.2µM
CCCc1c(C)nc2ccc(OC)cc2c1SCCC(=O)O	ClpP mod 12.6µM
CCOC(=O)c1[nH]c2ccc(OC)cc2c1NC(=O)CN1CCSCC1	ClpP mod 13µM, GLP1R inv ag inconclusive
COc1ccc(CN(C)CC2CCCN(CCc3ccc(F)cc3)C2)cc1OC (stereo not drawn)	GLP1R inv ag 11µM
COc1cccc(N2CCN(C(=O)C3CCCN(c4ncnc5c4nc4n5CCCCC4)C3)CC2)c1 (stereo not drawn)	HEK293 tox inconclusive, GLP1R inv ag 4.5µM
Cc1ccc(S(=O)(=O)N2C/C=C\CN(S(=O)(=O)c3ccccc3Br)CC2)cc1	GLP1R inv ag 10µM
CCOc1ccc(CN2C(=O)c3ccccc3Sc3ccc(C(=O)N4CCN(C)CC4)cc32)cc1	none
CCc1ccccc1NC(=O)CSc1nc2c(oc3ccccc32)c(=O)n1C	none (no result: GLP-1R agonist)
Cc1cc(C(=O)NNC(=O)CCCOc2ccccc2)c(C)o1	none (no result: ClpP mod)
Cc1cc(C)cc(NC(=O)CCNS(=O)(=O)c2cc(Br)cnc2N)c1	GLP1R inv ag 7.94µM
Cc1ccsc1/C=N/n1cnc2sc(C)c(C)c2c1=O	ClpP mod 32µM
c1nc(SSc2ncc3n[nH]nc3n2)nc2n[nH]nc12	none (no result: GLP-1R agonist, HEK293 tox, GLP1R inv ag)
COc1ccccc1NC(=O)Cn1c(SCC(=O)N(C)c2ccccc2)nc2ccccc21	GLP1R inv ag inconclusive (no result: GLP-1R agonist)
O=C1NC(c2ccccc2Cl)Nc2ccccc21 (stereo not drawn)	ClpP mod 25µM
Cc1ccc(Cl)cc1NC(=O)c1cc(S(=O)(=O)N2CCCCCC2)cn1C	none
Cc1cc(NCCCN)nc(-c2ccccc2O)n1	GLP1R inv ag 10µM
CCC1=NN(C(=O)c2ccc(Cl)cc2)C(O)(c2ccc(C)cc2)C1 (stereo not drawn)	HEK293 tox inconclusive, GLP1R inv ag 2.82µM (no result: ClpP mod)
Cc1ccc(C(C)C)c(OCC(=O)Nc2ccc3c(c2)nc(CCNC(=O)c2ccco2)n3C)c1	none (no result: GLP-1R agonist)
Cc1cccc(N2CCN(C(=O)CCN3C(=S)NC(C)(C)CC3C)CC2)c1C (stereo not drawn)	none
CC(C)c1nc2oc3c(NCc4cccnc4)ncnc3c2c2c1CCC2	ClpP mod 14.1µM
C=CCn1cc(-c2ccc(Cl)cc2)cc(C#N)c1=O	ClpP mod 32µM
Cc1ccc(Cl)cc1N1CCN(CCCNC(=O)C2COc3ccccc3C2)CC1 (stereo not drawn)	none (no result: GLP-1R agonist)
CCC(=O)N(CCc1ccccc1C)Cc1cc2ccc(C)cc2[nH]c1=O	none
CN(C)CCNc1ccc(CO)c2oc3ccc(O)cc3c(=O)c12	HEK293 tox inconclusive, GLP1R inv ag 10µM
COc1ccc(C2c3[nH]c4ccc(OC)cc4c3CCN2C(=O)Nc2ccccc2)cc1 (stereo not drawn)	GLP1R inv ag 5.6µM (no result: GLP-1R agonist)
Cc1ccc2nc(N3CCN(C(=O)C4COc5ccccc5O4)CC3)sc2c1 (stereo not drawn)	GLP1R inv ag inconclusive (no result: GLP-1R agonist)
CCOc1cc(CNCc2ccncc2)cc(Br)c1OCc1ccccc1F	GLP1R inv ag 11µM
CCN(Cc1ccccc1)C(=O)C1CCN(c2ncnc3c2nc2n3CCCCC2)CC1	none
COc1ccc(CCNC(=O)c2c(C)nn(-c3ccc(F)cc3)c2-n2cccc2)cc1OC	GLP1R inv ag inconclusive
NNc1ccc(Cl)nn1	HEK293 tox inconclusive, GLP1R inv ag 10µM (no result: ClpP mod)
O=C(Nc1ccccc1-c1ccccc1)C12CC3CC(CC(C3)C1)C2	GLP1R inv ag 2µM
COc1cc2c(cc1OC)-c1cc(Nc3ccccc3Br)nc(=O)n1CC2	GLP-1R agonist 8.9µM (no result: ClpP mod)
CCOC(=O)C1=NNC(C(=O)c2ccccc2)C1c1ccc(Cl)cc1 (stereo not drawn)	GLP1R inv ag inconclusive (no result: ClpP mod)
CCNC(=O)[C@H]1CCCN1C(=O)[C@H](CCCN=C(N)N)NC(=O)[C@H](CC(C)C)NC(=O)[C@H](CC(C)C)NC(=O)[C@@H](Cc1ccc(O)cc1)NC(=O)[C@H](CO)NC(=O)[C@@H](Cc1c[nH]c2ccccc12)NC(=O)[C@H](Cc1cnc[nH]1)NC(=O)[C@@H]1CCC(=O)N1	none (no result: ClpP mod, HEK293 tox, GLP1R inv ag)
Oc1c(C(c2ccccc2Cl)N2CCCC2)ccc2cccnc12 (stereo not drawn)	GLP1R inv ag 3.5µM
O=C(O)c1cc(-n2c(/C=C\c3ccc(F)cc3)nc3ccccc3c2=O)ccc1Cl	none (no result: GLP-1R agonist)
Nc1cc(-c2ccccc2)ccc1O	ClpP mod 32µM
Cc1ccc(Cc2nc3ccccc3n2C(CCc2ccccc2)c2nc3ccccc3[nH]2)cc1 (stereo not drawn)	none (no result: GLP-1R agonist)
COc1ccc(CCNC(=O)C(=O)NCC(c2ccco2)S(=O)(=O)c2cccs2)cc1 (stereo not drawn)	none (no result: GLP-1R agonist)
CCCCCCCCCCCC(=O)OCC(O)C1OCC(O)C1O (stereo not drawn)	none (no result: ClpP mod, HEK293 tox, GLP1R inv ag)
Cc1nc2c(-c3ccccc3)c(C)[nH]n2c(=O)c1Cc1ccc(Br)cc1	ClpP mod inconclusive, GLP1R inv ag inconclusive (no result: GLP-1R agonist)
CCOc1ccc(NC(=O)CCCN2C(=S)NC(C)(C)CC2C)cc1 (stereo not drawn)	ClpP mod 28µM
COC(=O)c1cc2c(n1S(=O)(=O)c1ccc(C)cc1)C(=O)C(=O)c1[nH]cc(C(=O)OCc3ccccc3)c1-2	HEK293 tox 4µM, GLP1R inv ag inconclusive
CCC(CC)NC(=O)c1ccccc1Oc1ccccc1	GLP1R inv ag inconclusive
Cc1ccc(N(C)S(=O)(=O)c2ccc3[nH]cc(C(=O)NCCCN4CCOCC4)c(=O)c3c2)cc1C	GLP1R inv ag inconclusive
Cc1cc(C)c2nccc(/C=C/c3ccc(N(C)C)cc3)c2c1	none (no result: GLP-1R agonist, HEK293 tox, GLP1R inv ag)
Cc1cccc(C(O)(C(=O)NNc2ccc3ccccc3n2)c2cccc(C)c2)c1	GLP1R inv ag 4.47µM
Cc1ccc(NS(=O)(=O)c2cc(Br)cc3c2N(C(=O)C2CC2)CC3)cc1C	GLP1R inv ag inconclusive (no result: GLP-1R agonist)
Cc1nn2c(N3CCN(C)CC3)cc(C(C)(C)C)nc2c1-c1ccccc1	GLP-1R agonist inconclusive, HEK293 tox inconclusive, GLP1R inv ag 7.08µM (no result: ClpP mod)
